# Test results as given in PubChem BioAssay (NCATS).
# Unmarked numbers belong to inactive results. Records with an inconclusive call do not appear. The list shows a part of the results. A call without a number means that no potency is given here. Activity calls are given as the source filed them. Unless noted, calls come from the whole dose curve; as a rule, active = well fitted curve in the direction sought with a large enough effect; inconclusive = small, poorly fitted or top-dose-only effect, or another doubt; inactive = no such curve, though single readings can be large; an effect the other way counts as inactive or inconclusive.
# What was measured:
# [1] = target: Tyrosyl-DNA phosphodiesterase 1 (Homo sapiens) (UniProt Q9NUW8); assay: Confirmation Assay for Inhibitors of Tyrosyl-DNA Phosphodiesterase (TDP1) (AID 489007); conditions: recombinant human TDP1 enzymatic activity, dose-response; note: potency is the fitted concentration of half-maximal effect; nearly all actives have a fitted effect of over 40% in size
# Outline: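 Compounds are preincubated 15 min at room temperature with 1 nM recombinant human Tdp1. The reaction starts on adding 15 nM FITC-phosphotyrosine DNA substrate, runs 5 min, and is detected by AlphaScreen beads after 10 min.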
# [2] = target: Rap guanine nucleotide exchange factor 3 (Homo sapiens) (UniProt O95398); assay: Confirmatory qHTS for antagonist of cAMP-regulated guanine nucleotide exchange factor 3 (EPAC1) (AID 1645880); conditions: EPAC1 Rap1B-BODIPY-GDP exchange, fluorescence; activity, negative = inhibition: at 115 µM (top of the series); note: nearly all actives have a fitted effect of over 55% in size; note: potency is the fitted concentration of half-maximal effect
# Sequence of Rap guanine nucleotide exchange factor 3 (Homo sapiens) (O95398 whole entry, looked up): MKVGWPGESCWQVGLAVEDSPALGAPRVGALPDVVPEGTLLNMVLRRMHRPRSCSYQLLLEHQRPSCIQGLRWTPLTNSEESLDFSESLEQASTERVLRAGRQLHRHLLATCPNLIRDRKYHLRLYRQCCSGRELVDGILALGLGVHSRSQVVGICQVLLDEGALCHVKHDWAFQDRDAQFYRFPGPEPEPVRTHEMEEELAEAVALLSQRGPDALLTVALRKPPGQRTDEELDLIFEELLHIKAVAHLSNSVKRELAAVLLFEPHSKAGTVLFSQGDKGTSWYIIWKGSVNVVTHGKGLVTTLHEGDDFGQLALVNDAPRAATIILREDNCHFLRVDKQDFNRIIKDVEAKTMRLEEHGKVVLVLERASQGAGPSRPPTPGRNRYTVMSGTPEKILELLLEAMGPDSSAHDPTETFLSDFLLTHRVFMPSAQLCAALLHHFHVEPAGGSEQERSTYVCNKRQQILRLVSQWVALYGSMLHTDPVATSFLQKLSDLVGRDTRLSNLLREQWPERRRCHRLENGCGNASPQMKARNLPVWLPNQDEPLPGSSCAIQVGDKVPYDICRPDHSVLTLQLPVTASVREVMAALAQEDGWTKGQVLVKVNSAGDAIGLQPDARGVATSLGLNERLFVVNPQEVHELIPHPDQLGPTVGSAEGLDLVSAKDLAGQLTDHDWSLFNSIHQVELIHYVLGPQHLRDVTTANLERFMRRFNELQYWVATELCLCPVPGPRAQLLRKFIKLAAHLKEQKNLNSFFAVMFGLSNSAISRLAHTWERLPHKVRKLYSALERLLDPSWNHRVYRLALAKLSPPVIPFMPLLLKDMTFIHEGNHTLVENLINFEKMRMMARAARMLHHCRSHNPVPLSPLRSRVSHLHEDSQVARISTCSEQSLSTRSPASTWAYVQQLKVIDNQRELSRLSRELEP
# Outline: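 Released BODIPY-GDP fluoresces less than Rap1-bound BODIPY-GDP; the signal is followed at 480/540 nm at 5-min intervals over 30 min, after 5 min at room temperature. Reactions contain 100 nM EPAC1, 250 nM RAP1B-BODIPY-GDP and 50 uM GDP; results are normalized to ATA and DMSO.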
# [3] = target: Rap guanine nucleotide exchange factor 3 (Homo sapiens) (UniProt O95398); assay: Confirmatory qHTS for agonist of cAMP-regulated guanine nucleotide exchange factor 3 (EPAC1) (AID 1645881); note: nearly all actives have a fitted effect of over 75% in size; note: potency is the fitted concentration of half-maximal effect;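 for activation: EPAC1 catalysed release of BODIPY-GDP from Rap1B seen as fluorescence loss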
# [4] = target: Rap guanine nucleotide exchange factor 4 (Homo sapiens) (UniProt Q8WZA2); assay: Confirmatory qHTS for agonist of cAMP-regulated guanine nucleotide exchange factor 4 (EPAC2) (AID 1645884);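 note: nucleotide exchange releases bodipy-GDP from Rap1 and this lowers its fluorescence; nearly all actives have a fitted effect of over 65% in size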; note: potency is the fitted concentration of half-maximal effect
# Sequence of Rap guanine nucleotide exchange factor 4 (Homo sapiens) (Q8WZA2 whole entry, looked up): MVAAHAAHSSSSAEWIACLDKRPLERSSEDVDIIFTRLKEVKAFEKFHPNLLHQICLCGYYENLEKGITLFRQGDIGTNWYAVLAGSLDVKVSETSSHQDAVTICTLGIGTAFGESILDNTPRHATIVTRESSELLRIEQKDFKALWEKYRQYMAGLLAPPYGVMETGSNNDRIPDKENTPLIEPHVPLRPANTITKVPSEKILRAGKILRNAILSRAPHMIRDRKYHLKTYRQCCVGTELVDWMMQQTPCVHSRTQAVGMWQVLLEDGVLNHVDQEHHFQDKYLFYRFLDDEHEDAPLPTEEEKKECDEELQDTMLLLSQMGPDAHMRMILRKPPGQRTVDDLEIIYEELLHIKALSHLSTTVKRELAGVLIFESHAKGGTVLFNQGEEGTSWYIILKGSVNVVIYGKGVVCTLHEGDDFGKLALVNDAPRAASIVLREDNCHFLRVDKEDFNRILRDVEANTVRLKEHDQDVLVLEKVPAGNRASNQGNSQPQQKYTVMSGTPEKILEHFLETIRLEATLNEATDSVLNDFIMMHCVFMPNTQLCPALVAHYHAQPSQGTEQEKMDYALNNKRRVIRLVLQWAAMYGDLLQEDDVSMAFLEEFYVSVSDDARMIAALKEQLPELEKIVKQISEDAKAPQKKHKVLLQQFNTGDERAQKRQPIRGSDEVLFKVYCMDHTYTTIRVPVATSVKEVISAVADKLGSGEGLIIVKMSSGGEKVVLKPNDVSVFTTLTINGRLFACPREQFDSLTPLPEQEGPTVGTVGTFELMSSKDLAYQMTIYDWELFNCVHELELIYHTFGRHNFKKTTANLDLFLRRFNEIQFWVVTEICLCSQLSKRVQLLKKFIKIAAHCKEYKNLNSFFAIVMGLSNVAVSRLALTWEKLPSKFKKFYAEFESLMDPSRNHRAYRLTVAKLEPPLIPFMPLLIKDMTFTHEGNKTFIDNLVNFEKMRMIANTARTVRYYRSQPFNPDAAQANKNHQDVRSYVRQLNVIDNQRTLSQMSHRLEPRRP
# [5] = target: Rap guanine nucleotide exchange factor 4 (Homo sapiens) (UniProt Q8WZA2); assay: Confirmatory qHTS for antagonist of cAMP-regulated guanine nucleotide exchange factor 4 (EPAC2) (AID 1645885); note: nearly all actives have a fitted effect of over 25% in size; note: potency is the fitted concentration of half-maximal effect
# [6] = target: Rap guanine nucleotide exchange factor 3 (Homo sapiens) (UniProt O95398); assay: Counterscreen qHTS for antagonist of cAMP-regulated guanine nucleotide exchange factor 3 (EPAC1) (AID 1645888)
# Outline: (§1)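 Measured: fluorescence of BODIPY-GDP bound to Rap1B, which falls as exchange proceeds. Conditions include 50 uM competing GDP, 5 and 30 min reads, and a later cAMP challenge for antagonist detection.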
# [7] = target: Tumor susceptibility gene 101 protein (Homo sapiens) (UniProt Q99816); assay: qHTS Assay for Iinhibitors of HIV-1 Budding by Blocking the Interaction of PTAP/TSG101: Hit Validation (AID 651600); note: nearly all actives have a fitted effect of over 70% in size; note: potency is the fitted concentration of half-maximal effect
# Sequence of Tumor susceptibility gene 101 protein (Homo sapiens) (Q99816 whole entry, looked up, the tested form may be a part): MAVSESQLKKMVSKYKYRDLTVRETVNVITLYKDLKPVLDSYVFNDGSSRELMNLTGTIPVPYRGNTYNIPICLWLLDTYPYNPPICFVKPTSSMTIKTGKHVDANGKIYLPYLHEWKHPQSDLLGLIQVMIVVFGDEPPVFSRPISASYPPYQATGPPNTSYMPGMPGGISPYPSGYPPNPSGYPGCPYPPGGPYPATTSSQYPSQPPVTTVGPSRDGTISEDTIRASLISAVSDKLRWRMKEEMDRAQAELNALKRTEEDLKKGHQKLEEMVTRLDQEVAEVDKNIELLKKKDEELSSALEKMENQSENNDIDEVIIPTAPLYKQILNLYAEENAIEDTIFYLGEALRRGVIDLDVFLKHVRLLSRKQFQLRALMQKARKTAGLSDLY
# Outline: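 Compounds are added to the Tsg101 binding domain (10 uM final) in pH 7.5 HEPES buffer. FITC-PTAP peptide follows at 50 nM final. After 20 min at r.t., polarized FITC emission is measured.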
# [8] = target: Rap guanine nucleotide exchange factor 3 (Homo sapiens) (UniProt O95398); assay: Counterscreen qHTS for agonist of cAMP-regulated guanine nucleotide exchange factor 3 (EPAC1) (AID 1645889); note: nearly all actives have a fitted effect of over 40% in size; note: potency is the fitted concentration of half-maximal effect
# Outline: as §1
# [9] = AP1 Signaling Pathway (AID 357; active = well fitted curve in either direction with a large enough effect, not every such curve was filed as active;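 note: ME-180 reporter cells stimulated with EGF at its EC50 level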); conditions: ME-180 (cervical carcinoma) AP-1-bla reporter, EGF-induced, beta-lactamase ratio, 5 h; at 7.69 µM (top of the series) unless noted
# Outline: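 First, ME-180 AP-1-bla cells were cultured overnight at 37 °C in low-serum Opti-MEM. Next, titrated compounds with EC50 EGF were incubated 5 hours. Finally, CCF4 was added for 2.5 hours and the 460/530 nm ratio recorded.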
# [10] = NFAT Signaling Pathway (AID 444; active = well fitted curve in either direction with a large enough effect, not every such curve was filed as active;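 note: carbachol stimulus at about its EC50 of 1 µM final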); conditions: Jurkat NFAT-bla M1, carbachol, beta-lactamase ratio, 5 h; at 7.69 µM (top of the series) unless noted
# Outline: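 Jurkat cells carrying an NFAT-driven β-lactamase reporter and co-transfected muscarinic M1 receptor were treated with compound plus carbachol (1 uM final, an EC50 level) for 5 h at 37 °C. CCF4 loading followed for 1 h at RT; 460/530 nm ratio gave %activity.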
# [11] = Stat Signaling Pathway (AID 446; active = well fitted curve in either direction with a large enough effect, not every such curve was filed as active;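 note: ME-180 cervical cancer cells given 40 pM IL-6 alongside compound; SIE-controlled beta-lactamase reporter measured as 460/530 nm FRET emission ratio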)
# Outline: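 FRET read-out (405 nm excitation, 460/530 nm emission) of a beta-lactamase reporter under a STAT-inducible element in ME-180 cervical carcinoma cells. Cells with compound receive 40 pM IL-6 for 5 h. Values are normalised to AC90 stimulation and AC90 JAK-inhibitor controls.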
# [12] = target: Glucocorticoid receptor (Homo sapiens) (UniProt P04150); assay: GR-GFP Redistribution (AID 450;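 active = compounds whose dose series gives a full or clear partial fitted curve of increased nuclear translocation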; note: potency is the fitted concentration of half-maximal effect); conditions: U2OS GR-GFP nuclear translocation, laser cytometry, 2 h
# [13] = qHTS for Inhibitors of the vitamin D receptor (VDR): Hit Validation using a Texas Red Assay (AID 602201)
# Outline: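 Fluorescence polarization (Ex 595/Em 615 nm) of Texas Red (7 nM) with 1.5 uM VDR-LBD and LG19078 (final concentrations). Compounds were incubated for 2 hours at room temperature.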
# [14] = target: DNA polymerase iota (Homo sapiens) (UniProt Q9UNA4); assay: qHTS for Inhibitors of Polymerase Iota: Confirmatory Assay for Cherry-picked Compounds (AID 720496); conditions: Pol iota primer extension, TAMRA/BHQ fluorescence; note: potency is the fitted concentration of half-maximal effect
# Sequence of DNA polymerase iota (Homo sapiens) (Q9UNA4 whole entry, looked up): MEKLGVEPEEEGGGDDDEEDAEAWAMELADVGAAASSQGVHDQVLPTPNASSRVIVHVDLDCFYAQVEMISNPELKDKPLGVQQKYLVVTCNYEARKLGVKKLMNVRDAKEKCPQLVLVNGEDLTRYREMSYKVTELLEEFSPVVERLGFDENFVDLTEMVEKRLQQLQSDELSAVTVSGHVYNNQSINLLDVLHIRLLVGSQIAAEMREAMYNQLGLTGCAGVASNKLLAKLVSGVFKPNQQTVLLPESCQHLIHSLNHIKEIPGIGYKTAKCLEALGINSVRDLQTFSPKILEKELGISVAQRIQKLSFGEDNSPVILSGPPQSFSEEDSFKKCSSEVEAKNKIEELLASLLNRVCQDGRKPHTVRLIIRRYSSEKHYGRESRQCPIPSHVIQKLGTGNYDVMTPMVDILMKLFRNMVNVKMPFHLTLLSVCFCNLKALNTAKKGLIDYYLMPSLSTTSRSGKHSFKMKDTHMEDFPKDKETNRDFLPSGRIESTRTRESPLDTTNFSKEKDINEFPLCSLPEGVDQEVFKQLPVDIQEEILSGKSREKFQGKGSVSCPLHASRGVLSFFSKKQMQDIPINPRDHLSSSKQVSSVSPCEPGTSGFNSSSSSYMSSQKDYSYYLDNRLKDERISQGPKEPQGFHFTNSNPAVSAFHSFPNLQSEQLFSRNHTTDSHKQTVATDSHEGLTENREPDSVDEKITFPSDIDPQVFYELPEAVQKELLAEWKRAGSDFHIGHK
# Outline: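 Extension of a quenched TAMRA-reporter/BHQ-2-template DNA substrate (50 nM) by 10 nM Pol iota after 15 min compound preincubation. Strand-displacement fluorescence (525/598 nm) was read kinetically at 0 and 10 min. Buffer-only wells served as negative control.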
# [15] = target: DNA polymerase kappa (Homo sapiens) (UniProt Q9UBT6); assay: qHTS for Inhibitors of Polymerase Kappa: Confirmatory Assay for Cherry-picked Compounds (AID 720501); conditions: purified Pol-kappa, fluorescent strand-displacement substrate; note: potency is the fitted concentration of half-maximal effect
# Outline: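 Human Pol-kappa, dispensed at 10 nM, was preincubated with compounds for 15 min at room temperature. Reactions were started with primer/template substrate (50 nM final) carrying a TAMRA reporter strand and BHQ-2-quenched template, and fluorescence (ex 525/em 598 nm) was read at 0 and 10 min.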
# [16] = target: ATPase family AAA domain-containing protein 5 (Homo sapiens) (UniProt Q96QE3); assay: HTS assay for small molecules that inhibit ELG1-dependent DNA repair in human embryonic kidney (HEK293T) cells expressing luciferase-tagged ELG1: Hit Confirmation (AID 624248); conditions: HEK293T ELG1-luciferase levels, luminescence; cells co-treated with 5-fluorouridine; note: potency is the fitted concentration of half-maximal effect; nearly all actives have a fitted effect of over 55% in size
# Sequence of ATPase family AAA domain-containing protein 5 (Homo sapiens) (Q96QE3 whole entry, looked up, the tested form may be a part): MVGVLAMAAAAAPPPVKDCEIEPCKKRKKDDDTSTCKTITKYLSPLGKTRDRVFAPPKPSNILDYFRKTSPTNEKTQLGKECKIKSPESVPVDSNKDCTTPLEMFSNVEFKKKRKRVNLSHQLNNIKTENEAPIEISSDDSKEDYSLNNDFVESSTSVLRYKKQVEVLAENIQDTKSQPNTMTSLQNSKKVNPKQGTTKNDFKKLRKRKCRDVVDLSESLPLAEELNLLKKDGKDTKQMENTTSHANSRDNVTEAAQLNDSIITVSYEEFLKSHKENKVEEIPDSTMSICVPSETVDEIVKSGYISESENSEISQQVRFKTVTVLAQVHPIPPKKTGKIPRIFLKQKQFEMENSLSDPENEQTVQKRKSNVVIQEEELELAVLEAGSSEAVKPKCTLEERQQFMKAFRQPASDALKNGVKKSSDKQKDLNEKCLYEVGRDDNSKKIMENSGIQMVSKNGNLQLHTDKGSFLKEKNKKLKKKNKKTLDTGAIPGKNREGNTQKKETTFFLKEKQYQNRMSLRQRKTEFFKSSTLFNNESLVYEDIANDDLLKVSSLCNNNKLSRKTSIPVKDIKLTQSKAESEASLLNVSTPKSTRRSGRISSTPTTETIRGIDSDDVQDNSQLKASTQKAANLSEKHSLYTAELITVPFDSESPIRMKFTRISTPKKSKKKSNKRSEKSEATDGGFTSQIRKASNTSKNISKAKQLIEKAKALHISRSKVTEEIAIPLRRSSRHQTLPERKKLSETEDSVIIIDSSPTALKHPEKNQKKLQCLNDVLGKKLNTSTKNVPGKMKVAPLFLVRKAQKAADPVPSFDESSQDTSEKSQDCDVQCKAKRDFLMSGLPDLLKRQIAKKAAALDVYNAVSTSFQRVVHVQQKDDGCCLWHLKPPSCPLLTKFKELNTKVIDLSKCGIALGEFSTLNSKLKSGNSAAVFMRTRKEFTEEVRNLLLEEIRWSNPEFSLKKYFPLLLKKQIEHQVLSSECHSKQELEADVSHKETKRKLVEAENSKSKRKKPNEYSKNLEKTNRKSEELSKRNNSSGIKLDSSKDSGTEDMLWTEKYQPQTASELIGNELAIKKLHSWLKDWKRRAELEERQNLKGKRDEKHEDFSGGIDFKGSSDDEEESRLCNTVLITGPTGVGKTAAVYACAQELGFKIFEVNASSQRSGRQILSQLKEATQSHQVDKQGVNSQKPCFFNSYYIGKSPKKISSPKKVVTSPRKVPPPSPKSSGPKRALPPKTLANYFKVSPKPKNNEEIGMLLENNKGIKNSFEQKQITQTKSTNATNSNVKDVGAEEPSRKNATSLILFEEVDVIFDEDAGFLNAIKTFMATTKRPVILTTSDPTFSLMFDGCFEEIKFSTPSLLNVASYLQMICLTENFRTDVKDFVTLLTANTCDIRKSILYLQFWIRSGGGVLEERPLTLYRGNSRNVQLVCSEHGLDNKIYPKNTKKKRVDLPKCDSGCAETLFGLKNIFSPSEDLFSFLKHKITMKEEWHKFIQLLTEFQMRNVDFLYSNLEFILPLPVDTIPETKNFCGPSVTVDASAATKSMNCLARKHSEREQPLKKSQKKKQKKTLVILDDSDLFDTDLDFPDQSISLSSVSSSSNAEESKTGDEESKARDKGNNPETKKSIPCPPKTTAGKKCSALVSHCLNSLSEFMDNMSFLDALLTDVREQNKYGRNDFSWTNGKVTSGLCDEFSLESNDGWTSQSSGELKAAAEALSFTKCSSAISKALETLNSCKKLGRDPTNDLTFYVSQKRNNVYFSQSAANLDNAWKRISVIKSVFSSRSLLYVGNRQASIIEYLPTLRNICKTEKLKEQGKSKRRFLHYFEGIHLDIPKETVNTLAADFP
# Outline: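 Cells (2,000/well) received 5-Fluorouridine plus pin-transferred compound or DMSO and were incubated 16 hr at 37 °C, 5% CO2. Luciferase activity was read by ONE-Glo luminescence after 30 min at room temperature; inhibitors suppress the signal.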
# [17] = target: ATPase family AAA domain-containing protein 5 (Homo sapiens) (UniProt Q96QE3); assay: qHTS screen for small molecules that inhibit ELG1-dependent DNA repair in human embryonic kidney (HEK293T) cells expressing luciferase-tagged ELG1: Hit Confirmation using MMS Stimulated ELG1 (AID 624249); note: potency is the fitted concentration of half-maximal effect; nearly all actives have a fitted effect of over 60% in size
# Outline: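 Hit confirmation in an ELG1-luc HEK293T line: about five hours after plating, wells got compound plus MMS at a final 10 µM. A 16 h incubation preceded Amplight-based luciferase measurement.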
# [18] = qHTS screen for small molecules that inhibit ELG1-dependent DNA repair: Hit Confirmation with MMS Viability (AID 624251);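 note: viability read 16 h after compound addition; nearly all actives have a fitted effect of over 60% in size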
# Outline: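 This confirmation step measures survival of ELG1-luciferase reporter HEK293T cells co-treated with test compounds and MMS at a final 10 µM, using CellTiter-Glo after a 16-hour incubation.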
# [19] = qHTS for Inhibitors of Plasmodium falciparum (DD2) proliferation (AID 504314);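 note: parasite DNA measured by SYBR Green fluorescence after red cell lysis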
# Outline: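 SYBR Green growth assay: 72 h compound exposure of infected red cells (2.5% hematocrit, 0.3% parasitemia), then lysis and overnight dye staining, fluorescence 485/535 nm. Values scaled between DMSO and 0.29 uM artemisinin controls.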
# [20] = qHTS for Inhibitors of Plasmodium falciparum (GB4) proliferation (AID 504315); note: nearly all actives have a fitted effect of over 50% in size
# Outline: (§2)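 Parasite growth measured as SYBR Green DNA fluorescence (ex 485, em 535 nm) after overnight lysis following 72 h culture at 37 °C, 0.3% parasitemia, 2.5% hematocrit. Values normalized against DMSO and 0.29 uM artemisinin controls, with plate-stack correction.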
# [21] = qHTS for Inhibitors of Plasmodium falciparum (7G8) proliferation (AID 504316); note: nearly all actives have a fitted effect of over 65% in size
# Outline: as §2
# [22] = qHTS for Inhibitors of Plasmodium falciparum (HB3) proliferation (AID 504318); note: nearly all actives have a fitted effect of over 60% in size
# Outline: as §2
# [23] = qHTS for Inhibitors of Plasmodium falciparum (CP250) proliferation (AID 504320)
# Outline: as §2
structure (smiles),measurement,setting,value
Fc1ccc(N2N=C(c3cccs3)CC2c2ccccc2)cc1 (configuration not stated),Potency,[1],28.2 µM (active)
same,Potency,[2],inactive
same,Potency,[3],inactive
same,Potency,[4],inactive
same,Potency,[5],inactive
same,Potency,[6],inactive
Cc1cc2nc3c(=O)n(C4CCCCC4)c(=O)[nH]c3nc2cc1N,Potency,[7],0.651 µM (active)
same,Potency,[2],inactive
same,Potency,[3],56.2 µM (active)
same,Potency,[4],56.2 µM (active)
same,Potency,[5],inactive
same,Potency,[6],inactive
same,Potency,[8],25.1 µM (active)
Cn1c(/C(C#N)=C/c2ccc(-c3ccc(S(N)(=O)=O)cc3)o2)nc2ccccc21,Potency,[7],inactive
same,Potency,[2],inactive
same,Potency,[3],inactive
same,Potency,[4],inactive
same,Potency,[5],95.3 µM (active)
same,Potency,[6],inactive
CC1=C(C#N)C(=O)OC(C)(C)C1,"activity change, negative = inhibition",[9],8.14% [at 17.2 µM]
same,"activity change, negative = inhibition",[10],-4.86% [at 17.2 µM]
same,outcome,[11],inactive
same,Potency,[12],> 20.6 µM
same,Potency,[2],inactive
same,Potency,[3],inactive
same,Potency,[4],inactive
same,Potency,[5],0.601 µM (active)
same,Potency,[6],inactive
CCOC(=O)COc1ccc(Br)cc1/C=C/c1[nH]c(=O)[nH]c(=O)c1[N+](=O)[O-],Potency,[13],inactive
same,Potency,[2],7.57 µM (active)
same,Potency,[3],inactive
same,Potency,[4],inactive
same,Potency,[5],inactive
same,Potency,[6],inactive
Cn1c(=O)c(N)c2c3c(c(Br)ccc31)C(=O)c1ccccc1-2,Potency,[7],1.63 µM (active)
same,Potency,[2],26.9 µM (active)
same,Potency,[3],inactive
same,Potency,[4],inactive
same,Potency,[5],26.9 µM (active)
same,Potency,[6],inactive
same,Potency,[8],inactive
COc1ccc(Br)cc1/C=N/Nc1ccc(S(=O)(=O)Nc2ccccc2C(=O)O)cc1[N+](=O)[O-],Potency,[14],37.7 µM (active)
same,Potency,[15],42.3 µM (active)
same,Potency,[2],25.1 µM (active)
same,Potency,[3],inactive
same,activation,[4],"0.546% [at 17.1 µM, percent relative to cAMP agonist control]"
same,Potency,[5],inactive
same,"activity change, negative = inhibition",[6],-3.11% [at 30.8 µM]
same,activation,[8],19% [at 30.8 µM]
COc1cc(OC)c(-c2cc(C(=O)O)ccc2OC)c(OC)c1,Potency,[7],inactive
same,Potency,[2],inactive
same,Potency,[3],inactive
same,activation,[4],"1.75% [at 17.1 µM, percent relative to cAMP agonist control]"
same,Potency,[5],inactive
same,"activity change, negative = inhibition",[6],-0.0153% [at 30.8 µM]
same,activation,[8],38.4% [at 30.8 µM]
Cc1cc(=O)oc2ccc(OC(=O)CN3C(=O)c4cccc([N+](=O)[O-])c4C3=O)cc12,Potency,[7],inactive
same,Potency,[2],inactive
same,Potency,[3],inactive
same,Potency,[4],inactive
same,Potency,[5],inactive
same,Potency,[6],inactive
same,Potency,[8],inactive
Cc1ccc(C(=O)NN2C(=O)/C(=C/c3cn(C)c4ccccc34)SC2=S)cc1,Potency,[7],14.6 µM (active)
same,Potency,[2],inactive
same,Potency,[3],inactive
same,Potency,[4],inactive
same,Potency,[5],inactive
same,Potency,[6],inactive
COc1ccc2nc3ccccc3nc2c1NC(=O)c1ccc(Cl)cc1Cl,Potency,[7],inactive
same,Potency,[2],inactive
same,Potency,[3],100 µM (active)
same,Potency,[4],100 µM (active)
same,Potency,[5],inactive
same,Potency,[6],inactive
O=C1c2cccc3c(O)ccc(c23)C(=O)N1c1ccc(Cl)cc1,Potency,[7],4.11 µM (active)
same,Potency,[2],inactive
same,Potency,[3],112 µM (active)
same,Potency,[4],112 µM (active)
same,Potency,[5],84.9 µM (active)
same,Potency,[6],inactive
same,Potency,[8],39.8 µM (active)
N=c1c(S(=O)(=O)c2ccc(Br)cc2)cc2c(=O)n3ccccc3nc2n1Cc1ccccc1,Potency,[7],inactive
same,Potency,[2],50.1 µM (active)
same,Potency,[3],inactive
same,activation,[4],"-5.31% [at 17.1 µM, percent relative to cAMP agonist control]"
same,Potency,[5],inactive
same,"activity change, negative = inhibition",[6],-6.58% [at 30.8 µM]
same,activation,[8],9.82% [at 30.8 µM]
COc1ccc(-c2cc(C(=O)N(C)CC(=O)Nc3ccccc3Cl)c3ccccc3n2)cc1OC,Potency,[16],4.99 µM (active)
same,Potency,[17],12.5 µM (active)
same,outcome,[18],inactive
same,Potency,[2],inactive
same,Potency,[3],inactive
same,activation,[4],"3.75% [at 17.1 µM, percent relative to cAMP agonist control]"
same,Potency,[5],inactive
same,"activity change, negative = inhibition",[6],-9.19% [at 30.8 µM]
COC(=O)C1=C(C(=O)OC)[C@@H]2N(Cc3ccccc3)c3ccccc3[C@@]23C[C@@H](C(=O)OC)N=C3N1,outcome,[19],inactive
same,outcome,[20],inactive
same,outcome,[21],inactive
same,outcome,[22],inactive
same,outcome,[23],inactive
same,Potency,[2],inactive
same,Potency,[3],inactive
same,activation,[4],"0% [at 17.1 µM, percent relative to cAMP agonist control]"
same,Potency,[5],inactive
same,"activity change, negative = inhibition",[6],17% [at 30.8 µM]
COc1ccc2nc3ccccc3[n+]([O-])c2c1,Potency,[7],18.3 µM (active)
same,Potency,[2],inactive
same,Potency,[3],79.4 µM (active)
same,activation,[4],"14% [at 17.1 µM, percent relative to cAMP agonist control]"
same,Potency,[5],inactive
same,"activity change, negative = inhibition",[6],32.7% [at 30.8 µM]
O=C(OCCN1C(=O)c2cccc3c(N4CCOCC4)ccc(c23)C1=O)c1cccc(Cl)c1,Potency,[7],inactive
same,Potency,[2],inactive
same,Potency,[3],89.1 µM (active)
same,Potency,[4],100 µM (active)
same,Potency,[5],75.7 µM (active)
same,Potency,[6],inactive
same,Potency,[8],3.16 µM (active)
COc1ccc(CNC(=O)C(C#N)c2nc3ccccc3nc2N2CCCC2)cc1 (configuration not stated),Potency,[7],9.19 µM (active)
same,Potency,[2],inactive
same,Potency,[3],inactive
same,Potency,[4],inactive
same,Potency,[5],inactive
same,Potency,[6],inactive
same,Potency,[8],inactive
